From PMC5540273 (PLoS ONE, 2017) come the findings set out here.

Conditions in all cases: concentration: 1 μM, replicates: in singlicate; n = 1
Experiment [1] deals with MAP3K4.
In experiment [2] the test system is MAP4K2.
Experiment [3] relates to MAP4K3.
Experiment [4] relates to MAP4K4.
For experiment [5], the system named is MAP4K5.
For experiment [6], the system named is MAPKAPK2.
The test system of experiment [7] is MAPKAPK5.
The test system of experiment [8] is MARK1.
In experiment [9] the test system is MARK2.
Experiment [10] relates to MARK3.
For experiment [11], the system named is MARK4.
The subject of experiment [12] is MAST1.
Experiment [13] has as its system T1, MEK1.
T1 construct: gene MAP2K1

Experiment [14] has as its system T2, MEK2.
T2 construct: gene MAP2K2

Experiment [15] concerns T3, MEK3.
T3 construct: gene MAP2K3

Experiment [16] has as its system T4, MEK4.
T4 construct: gene MAP2K4

Experiment [17] has as its system T5, MEK5.
T5 construct: gene MAP2K5

Experiment [18] concerns T6, MEK6.
T6 construct: gene MAP2K6

Experiment [19] relates to MELK.
For experiment [20], the system named is MERTK.
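Note: KINOMEscan kinase panel screen.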

In the case of `Nc1nc(N)c2nc(-c3ccccc3)[nH]c2n1` [SKF-12778], the “%Inh” value in [1] stood at 26%; in experiment [2], 26%; in experiment [3] it was 0%; in experiment [4], 26%; in experiment [5] it was 21%; in [6], 13%. Also, the “%Inh” value was determined as 5% in experiment [7]; 1% in [8]; 0% in experiment [9]; 0% in experiment [10]; 11% in [11]; 0% in experiment [12]. Moreover, the “%Inh” value in experiment [13] is recorded as 0%; in [14], 13%; in [15], 0%; in [16], 1%; in [17], 18%; in [18] it was 0%. The results for the “%Inh” value in experiment [19] and in [20] were 9% and 47%, respectively.
`COc1cccc(C2=C(Nc3cccc(C(=O)O)c3)C(=O)NC2=O)c1` [SB-390770]: the “%Inh” value in [1] was found to be 20%; in experiment [2], 0%; in experiment [3], 11%; in experiment [4], 12%; in experiment [5], 15%; in [6], 6%. Besides, the “%Inh” value in [7] was 0%; in experiment [8], 15%; in experiment [9] it was 0%; in [10], 0%; in experiment [11], 23%; in experiment [12], 35%. Besides, the “%Inh” value was 0% in [13]; 10% in experiment [14]; 0% in [15]; 16% in experiment [16]; 4% in [17]; 0% in [18]. In addition, the “%Inh” value in experiment [19] amounted to 21%; in experiment [20], 3%.
On to `Cc1ccccc1COc1cc(-n2cnc3cc(Cl)ccc32)sc1C(N)=O` [GW813349], for which the “%Inh” value in [1] came out at 20%; in experiment [2] it was 0%; in experiment [3] it was 0%; in [4] it was 12%; in experiment [5] it was 20%; in experiment [6], 0%. Also, the “%Inh” value is recorded as 0% in experiment [7]; 0% in [8]; 0% in [9]; 14% in [10]; 8% in experiment [11]; 0% in [12]. The “%Inh” value in experiment [13] was found to be 6%; in [14], 14%; in experiment [15] it was 19%; in experiment [16] it was 0%; in experiment [17], 59%; in [18] it was 0%. Besides, the “%Inh” value in [19] turned out to be 33%; in [20], 16%.
With `Cl.NS(=O)(=O)c1cccc(Nc2cc(-c3ccc(F)cc3)n[nH]2)c1` [GW824645], the “%Inh” value in experiment [1] is 1%; in [2], 0%; in experiment [3], 0%; in [4], 0%; in [5], 0%; in experiment [6], 0%. The “%Inh” value is 0% in experiment [7]; 0% in [8]; 19% in [9]; 14% in experiment [10]; 6% in experiment [11]; 9% in [12]. Besides, the “%Inh” value in [13] was 12%; in [14] it was 45%; in experiment [15] it was 22%; in experiment [16], 27%; in [17], 70%; in experiment [18] it was 0%. Also, the “%Inh” value in [19] and in experiment [20] was 0% each time.
For the compound `COc1ccc(-c2coc3ccc(-c4nnc(SCc5cccc(C#N)c5)o4)cc23)cc1`, the “%Inh” value in [1] is listed as 11%; in experiment [2], 0%; in experiment [3] it was 13%; in experiment [4], 13%; in [5], 12%; in experiment [6], 0%. The “%Inh” value in experiment [7] is on record as 18%; in experiment [8], 20%; in experiment [9] it was 18%; in experiment [10] it was 10%; in experiment [11], 13%; in [12], 31%. Besides, the “%Inh” value amounted to 4% in [13]; 13% in experiment [14]; 0% in experiment [15]; 38% in experiment [16]; 21% in experiment [17]; 16% in experiment [18]. For the same compound, the “%Inh” value is reported as 11% in [19] and 0% in experiment [20].
`Cc1cc(Nc2nc(-c3cccc(C)n3)nc3ccccc23)ccn1` [GW872411]: the “%Inh” value was 0% in experiment [1]; 0% in [2]; 12% in experiment [3]; 0% in experiment [4]; 0% in experiment [5]; 0% in experiment [6]. The “%Inh” value in experiment [7] is 0%; in [8] it was 21%; in [9] it was 13%; in experiment [10], 22%; in [11], 27%; in experiment [12], 0%. For the same compound, the “%Inh” value was determined as 2% in experiment [13]; 9% in [14]; 12% in [15]; 0% in experiment [16]; 4% in experiment [17]; 0% in [18]. For the same compound, the “%Inh” value in experiment [19] was found to be 0%; in [20], 25%.
For `OCCCNc1nccc(-c2c(-c3cccc(C(F)(F)F)c3)nn3cc(C(F)(F)F)ccc23)n1` [GW630813], the “%Inh” value in experiment [1] stood at 4%; in [2], 0%; in [3] it was 0%; in experiment [4] it was 6%; in experiment [5], 2%; in experiment [6] it was 7%. Moreover, the “%Inh” value in experiment [7], in experiment [8], in experiment [9], in experiment [10], in experiment [11] and in [12] was 0% throughout. Moreover, the “%Inh” value in [13] came out at 0%; in [14], 0%; in experiment [15], 0%; in experiment [16], 0%; in experiment [17], 7%; in [18], 0%. Also, the results for the “%Inh” value in experiment [19] and in [20] were 0% and 12%, respectively.
As to `O=C(NCCNc1ccnc(Nc2ccc(F)cc2)n1)Nc1ccc2c(c1)OCO2` [GSK1379882], the “%Inh” value in experiment [1] was 24%; in [2], 0%; in [3] it was 0%; in [4], 0%; in experiment [5], 0%; in experiment [6], 0%. Besides, the “%Inh” value in experiment [7] was found to be 0%; in experiment [8], 0%; in experiment [9], 0%; in experiment [10], 0%; in [11], 0%; in [12] it was 4%. Besides, the “%Inh” value in experiment [13] is 9%; in experiment [14], 19%; in [15], 4%; in experiment [16], 10%; in experiment [17], 9%; in experiment [18], 8%. The “%Inh” value in experiment [19] is reported as 8%; in [20], 0%.
Turning to `Nc1nccc2scc(-c3ccc4c(c3)CCN4C(=O)Cc3ccccc3)c12` [GSK2576924], the “%Inh” value is 10% in experiment [1]; 6% in [2]; 17% in experiment [3]; 24% in [4]; 48% in experiment [5]; 6% in experiment [6]. Further, the “%Inh” value in [7] is reported as 0%; in experiment [8], 0%; in experiment [9] it was 1%; in experiment [10] it was 1%; in [11], 0%; in [12] it was 0%. Moreover, the “%Inh” value is 2% in experiment [13]; 7% in experiment [14]; 0% in [15]; 5% in experiment [16]; 93.2% in experiment [17]; 6% in [18]. Besides, the “%Inh” value in experiment [19] was 16%; in experiment [20] it was 22%.
On to `COc1ccc(-c2cc3c(C)nc(N)nc3n([C@H]3CC[C@H](OCCO)CC3)c2=O)cn1`, for which the “%Inh” value stood at 4% in experiment [1]; 0% in experiment [2]; 30% in experiment [3]; 0% in [4]; 0% in [5]; 0% in experiment [6]. The “%Inh” value in experiment [7] is on record as 0%; in [8] it was 0%; in [9], 1%; in experiment [10], 0%; in [11] it was 0%; in experiment [12] it was 0%. The “%Inh” value is reported as 0% in experiment [13]; 0% in experiment [14]; 5% in [15]; 0% in experiment [16]; 0% in experiment [17]; 16% in [18]. Also, the results for the “%Inh” value in [19] and in experiment [20] were 19% and 0%, respectively.
In the case of `COc1cccc(C2=C(N(C)c3ccccc3)C(=O)NC2=O)c1` [SB-334865], the “%Inh” value was found to be 12% in experiment [1]; 0% in experiment [2]; 0% in experiment [3]; 0% in [4]; 0% in [5]; 17% in experiment [6]. Moreover, the “%Inh” value turned out to be 0% in experiment [7]; 0% in experiment [8]; 0% in [9]; 0% in experiment [10]; 1% in [11]; 0% in [12]. Also, the “%Inh” value in [13] was 0%; in experiment [14], 0%; in experiment [15], 0%; in experiment [16] it was 4%; in experiment [17] it was 6%; in [18] it was 0%. Moreover, the “%Inh” value in experiment [19] is recorded as 0%; in experiment [20], 18%.
